# Fewer than 10 of roughly 1,800 compounds were called active. How the calls were made is not given here. The list is a sample of the results. A call without a number means that no potency is given here. Potency and affinity values are given separately.
# Assay: antiviral activity against H1N1 influenza, dose response, cell-based, strain KY180 (AID 540254)
# Conditions: H1N1 KY180 influenza antiviral cell-based screen; series mostly up to 40 µM
row,SMILES,outcome
1,Cc1cccc2sc(NNC(=O)c3ccc(S(=O)(=O)N4CCc5ccccc5C4)cc3)nc12,inactive
2,CCOc1ccc(C(=S)NC2CCCCC2)cc1OC,inactive
3,c1ccc2[nH]c(CSc3nc4ccccc4o3)nc2c1,inactive
4,CCCCOC(=O)Nc1ccc(S(=O)(=O)Nc2cc(C)nc(C)n2)cc1,inactive
5,Cc1cc(C(=O)N/N=C/c2c(C)[nH]n(-c3ccccc3)c2=O)n[nH]1,inactive
6,C=CCOc1cccc(/C=N/NC(=O)CC(=O)NC2CCCCC2)c1,inactive
7,O=C(CSc1n[nH]c(-c2ccccn2)n1)Nc1cccc(Cl)c1,inactive
8,CN(C)CCCNC(=O)c1ccc(-c2cc(O)c3ncccc3c2)cc1,inactive
9,Oc1ccc(N=Nc2c(O)ccc3ccccc23)cc1,inactive
10,CC1=NN(c2ccc(C)cc2)C(=O)/C1=C\C=C\c1ccccc1,inactive
11,Cc1ccc(C(=O)N/C(=C\c2cccc([N+](=O)[O-])c2)C(=O)NCc2ccncc2)cc1,inactive
12,CN(C)S(=O)(=O)c1ccc(NC(=O)CSc2ncnc3ccccc23)cc1,inactive
13,Cc1ccc(S(=O)(=O)C2(C(=O)NCc3ccc4c(c3)OCO4)CC2)cc1,inactive
14,O=C(Cn1cnc([N+](=O)[O-])n1)N/N=C/c1ccccc1O,inactive
15,Clc1cc2cccnc2c2ncccc12,inactive
16,O=C(N/N=C(\Cc1ncc[nH]1)c1ccccc1)c1ccncc1,inactive
17,CCOC(=O)Cc1nnc(NC(=O)C(CC)Sc2nncn2C)s1 (stereo not given),inactive
18,Cc1ccc(NC(=O)COc2cccc3ccc(C)nc23)c(Br)c1,inactive
19,COc1cccc(N=Nc2ccc3ccccc3c2O)c1,inactive
20,Cn1c(SCC(=O)NC2CC2)nnc1-c1ccccn1,inactive
21,COc1cc(O)c(/C=N/NC(=O)c2ccncc2)c(OC)c1[N+](=O)[O-],inactive
22,COC(=O)c1c(C)oc2ccc(N(C(=O)c3ccncc3)S(=O)(=O)c3ccc4ccccc4c3)cc12,inactive
23,CC(=NNC(=S)N1CC2CCC(CC2)C1)c1nccs1,inactive
24,CCOc1cccc(/C=N/NC(=O)c2cccnc2)c1O,inactive

row,SMILES,outcome
1,O=C(N/N=C/c1cc(O)ccc1Br)c1cccnc1,inactive
2,COc1cccc2c(=O)n(CC(=O)Nc3ccc(F)cc3F)ccc12,inactive
3,CC(c1ccccc1)n1c(CO)nc2ccccc21 (stereo not given),inactive
4,O=C(Nc1nc(-c2ccccn2)cs1)c1ccco1,inactive
5,O=C1/C(=C/c2ccc(O)c(O)c2)SC(=S)N1Nc1ccccc1,inactive
6,CN1CCN(c2ccc(N)cc2)CC1,inactive
7,COC(=O)Cn1c(=O)c2c(nc3n2CC(C)CN3c2ccc(C)c(C)c2)n(C)c1=O (stereo not given),inactive
8,CCCNC(=O)COC(=O)/C=C/c1ccco1,inactive
9,CC(C)CCNC(=O)CCC(=O)NNc1nc2ccccc2c2nc(-c3ccccc3)nn12,inactive
10,CCOc1ccc(NS(=O)(=O)c2ccc(NS(=O)(=O)c3ccc(SC)cc3)cc2)cc1,inactive
11,COc1ccc(C(C)=O)cc1COC(=O)[C@H](Cc1ccccc1)NC(=O)c1ccco1,inactive
12,CC(C)CC(C(=O)OCC(=O)Nc1ncc(Cl)cc1Cl)N1C(=O)c2ccccc2C1=O (stereo not given),inactive
13,CCN1/C(=C/c2ccc3cc(C)cc(C)c3[n+]2CC)Sc2cc(C)ccc21,inactive
14,Cc1ccc(O)c(N=NC2=C(O)CC(C)(C)CC2=O)c1,inactive
15,Cc1cc2cc(CNC(=O)NC3CCCCC3)ccc2n1C,inactive
16,COc1ccc(C(=O)N/N=C(\C)c2ccccn2)cc1OC,inactive
17,Cc1ccc(NCCCn2cnc(C(=O)Nc3ccc(C)c(C)c3)n2)cc1C,inactive
18,COC(=O)c1cc(S(=O)(=O)N2CCCCCC2)c[nH]1,inactive
19,O=C(O)c1ccc(N2C(=O)/C(=C/c3ccc(-c4ccc([N+](=O)[O-])cc4)o3)C=C2c2ccccc2)cc1,inactive
20,O=C(N/N=C/c1cc([N+](=O)[O-])ccc1O)c1cccc(N2CCCC2=O)c1,inactive
21,O=C(NCc1ccccn1)C(=O)N/N=C/c1ccccc1O,inactive
22,CCCN1C(=O)/C(=C2\SC(N3CCCCC3)=NC2=O)c2ccccc21,inactive
23,CCN(Cc1ccccc1)c1ccc(N=Nc2nn(C)c(C)c2[N+](=O)[O-])cc1,inactive
24,CCOC(=O)N1CCN(c2c(NCCc3ccccc3)c(=O)c2=O)CC1,inactive

row,SMILES,outcome
1,CCOc1ccc(-n2c(SCC(=O)Nc3ccccc3C)n[nH]c2=O)cc1,inactive
2,COc1cc(C=O)ccc1OCC(=O)Nc1ccc2c(c1)OCO2,inactive
3,CC1=NN(c2ccccc2)C(=O)/C1=C/c1c(O)n(-c2ccc(F)cc2)[nH]c1=O,inactive
4,Cc1cc(C)cc(N2C(=O)C3NN=C(C(=O)OCc4ccccc4)C3C2=O)c1 (stereo not given),inactive
5,O=C1CCC(=O)N1CCC(c1ccc(F)cc1)c1ccco1 (stereo not given),inactive
6,CN(C)c1ccc(N=Cc2ccco2)cc1,inactive
7,COc1cccc(C(=O)O/N=C(\N)c2ccncc2)c1,inactive
8,Cc1ccc(NC(=O)N2CCCCCC2)cc1C,inactive
9,CCN(CC)CCN1C(=O)c2oc3ccc(F)cc3c(=O)c2C1c1ccncc1 (stereo not given),inactive
10,CN(CC(=O)NCc1ccccn1)S(=O)(=O)c1ccc(Br)cc1,inactive
11,CC(=O)Nc1cccc(NC(=O)CSc2nn3c(=O)c(C)nnc3s2)c1,inactive
12,Cc1ccn(CC(=O)N/N=C/c2cc([N+](=O)[O-])ccc2O)n1,inactive
13,Cc1cccc(NC(=O)CCN2C(=O)c3ccccc3S2(=O)=O)c1C,inactive
14,O=C(CN1C(=O)C2CCCCC2C1=O)Nc1nc(-c2ccccn2)cs1 (stereo not given),inactive
15,Cc1c(N=Nc2c(O)n(Cc3ccccc3)c(=O)[nH]c2=O)c(=O)n(-c2ccccc2)n1C,inactive
16,C=CC(=O)Nc1ccc(N(C)c2ccnc(Nc3ccc(N4CCN(C)CC4)cc3)n2)cc1,inactive
17,CC(=O)N(Cc1ccc(F)cc1)C1=C(NCCc2ccccc2)C(=O)c2ccccc2C1=O,inactive
18,O=C(O)c1ccc(N=Nc2c(O)ccc3ncccc23)cc1,inactive
19,Cc1nc2sccn2c(=O)c1S(=O)(=O)Nc1cccc(Cl)c1C,inactive
20,CC(=NNC(=S)N1CC2CCC(CC2)C1)c1ccncn1,inactive
21,Clc1ccc(OCc2nc(-c3ccncc3)no2)c(Br)c1,inactive
22,CN1C(=O)/C(=C/c2cc(N=Nc3ccccc3)ccc2O)SC1=S,inactive
